Laboratory results reported in PubChem BioAssay (EPA / NIEHS).
Active and inactive are the calls of the source. Rule for the calls: active = hit-call score of the fitted dose curve at least 0.9, where 1 is the maximum; inactive = score below 0.9.

Assays:
[1] = ATG_GLI_CIS: Attagene CIS-FACTORIAL HepG2 Assay for human Zinc Finger Protein GLI1 (AID 2282945); conditions: HepG2, Attagene cis-factorial reporter mRNA, GLI element; actives raise or lower the signal
How it was run: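 Transiently transfected HepG2 cells report endogenous transcription factor activity via cis-element-driven reporter units. After 24 h compound exposure, reporter mRNA was measured by RT-PCR with capillary electrophoresis; bidirectional fitting against DMSO baseline.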

[2] = ATG_GRE_CIS: Attagene CIS-FACTORIAL HepG2 Assay for human Glucocorticoid Response Elements (GRE) (AID 2282947); conditions: HepG2 GRE cis-reporter, Attagene multiplex mRNA; actives raise or lower the signal
How it was run: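 Transiently transfected HepG2 cells carrying GRE cis-reporter units (endogenous TF activity) dosed 24 h; reporter mRNA quantified by RT-PCR, 6-FAM labelling, HpaI digestion and capillary electrophoresis. Bidirectional fit versus DMSO baseline.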

[3] = ATG_ISRE_CIS: Attagene CIS-FACTORIAL HepG2 Assay for human Interferon Regulatory Factor 1 (IRF1) binding to an Interferon-Stimulated Response Element (ISRE) (AID 2282948); conditions: HepG2 ISRE cis-reporter (Attagene), mRNA transcription readout; actives raise or lower the signal
How it was run: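 HepG2 cells transiently transfected with multiplexed cis-promoter reporter units; after 24 h compound exposure, reporter mRNA quantified by RT-PCR, FAM labelling, HpaI digestion and capillary electrophoresis. Bidirectional fit versus DMSO baseline.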

[4] = ATG_M_32_CIS: Attagene CIS-FACTORIAL HepG2 Assay for M32 Transcription Factor (Internal Marker) (AID 2282949); conditions: HepG2 Attagene cis-factorial M32 reporter, mRNA; actives raise or lower the signal;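 note: background control marker of the multiplexed CIS panel rather than a real target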
How it was run: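 Fluorescent capillary electrophoresis peaks of HpaI-digested, FAM-labelled RT-PCR reporter products give the signal. Source: transiently transfected human liver HepG2 cells, 24 h after chemical dosing; bidirectional fitting against DMSO.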

[5] = ATG_M_06_CIS: Attagene CIS-FACTORIAL HepG2 Assay for M06 Transcription Factor (Internal Marker) (AID 2282950); conditions: HepG2 Attagene CIS-FACTORIAL M06 internal marker reporter; actives raise or lower the signal
How it was run: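 Internal background marker within multiplexed cis-reporter HepG2 system. Cells transiently transfected, dosed 24 h; reporter mRNA measured by RT-PCR, HpaI digestion and capillary electrophoresis. Bidirectional fit relative to DMSO.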

[6] = biological target: Hypoxia-inducible factor 1-alpha (Homo sapiens) (UniProt Q16665); experiment: ATG_HIF1a_CIS: Attagene CIS-FACTORIAL HepG2 Assay for human Hypoxia Inducible Factor 1 (HIF1A) (AID 2282951); conditions: HepG2 Attagene cis-factorial HIF1a reporter transcription; actives raise or lower the signal
Chain of Hypoxia-inducible factor 1-alpha (Homo sapiens) (Q16665 whole entry, looked up): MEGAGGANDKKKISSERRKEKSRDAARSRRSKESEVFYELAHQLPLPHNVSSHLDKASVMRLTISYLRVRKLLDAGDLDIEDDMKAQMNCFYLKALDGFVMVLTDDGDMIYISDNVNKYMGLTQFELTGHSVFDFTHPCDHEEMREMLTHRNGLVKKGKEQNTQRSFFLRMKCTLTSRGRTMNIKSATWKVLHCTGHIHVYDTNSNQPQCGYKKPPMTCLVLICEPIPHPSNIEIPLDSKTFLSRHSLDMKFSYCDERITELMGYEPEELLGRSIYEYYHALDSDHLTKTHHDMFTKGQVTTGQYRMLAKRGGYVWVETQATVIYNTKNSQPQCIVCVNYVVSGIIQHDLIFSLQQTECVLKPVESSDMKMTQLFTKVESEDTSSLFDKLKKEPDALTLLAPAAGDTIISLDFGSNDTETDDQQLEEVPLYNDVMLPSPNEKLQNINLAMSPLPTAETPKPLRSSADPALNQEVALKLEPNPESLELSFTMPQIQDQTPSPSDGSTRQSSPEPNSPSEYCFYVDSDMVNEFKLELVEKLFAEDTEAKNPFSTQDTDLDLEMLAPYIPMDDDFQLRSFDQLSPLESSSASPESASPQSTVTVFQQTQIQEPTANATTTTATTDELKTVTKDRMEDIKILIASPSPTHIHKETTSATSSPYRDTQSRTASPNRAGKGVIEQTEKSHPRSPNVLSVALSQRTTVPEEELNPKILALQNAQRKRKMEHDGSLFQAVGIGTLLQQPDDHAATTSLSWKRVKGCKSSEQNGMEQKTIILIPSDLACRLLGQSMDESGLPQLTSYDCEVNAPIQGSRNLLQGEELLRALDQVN
How it was run: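 HepG2, transient cis-reporter library, 24 h dosing. RNA → RT (oligo dT) → PCR → 6-FAM primer extension → HpaI → CE. Bidirectional curve fit vs DMSO.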

[7] = biological target: Hepatocyte nuclear factor 6 (Homo sapiens) (UniProt Q9UBC0); experiment: ATG_HNF6_CIS: Attagene CIS-FACTORIAL HepG2 Assay for human Hepatocyte Nuclear Factor 6 (HNF6) (AID 2282952); conditions: HepG2 Attagene cis-factorial HNF6 reporter transcription; actives raise or lower the signal
Chain of Hepatocyte nuclear factor 6 (Homo sapiens) (Q9UBC0 whole entry, looked up): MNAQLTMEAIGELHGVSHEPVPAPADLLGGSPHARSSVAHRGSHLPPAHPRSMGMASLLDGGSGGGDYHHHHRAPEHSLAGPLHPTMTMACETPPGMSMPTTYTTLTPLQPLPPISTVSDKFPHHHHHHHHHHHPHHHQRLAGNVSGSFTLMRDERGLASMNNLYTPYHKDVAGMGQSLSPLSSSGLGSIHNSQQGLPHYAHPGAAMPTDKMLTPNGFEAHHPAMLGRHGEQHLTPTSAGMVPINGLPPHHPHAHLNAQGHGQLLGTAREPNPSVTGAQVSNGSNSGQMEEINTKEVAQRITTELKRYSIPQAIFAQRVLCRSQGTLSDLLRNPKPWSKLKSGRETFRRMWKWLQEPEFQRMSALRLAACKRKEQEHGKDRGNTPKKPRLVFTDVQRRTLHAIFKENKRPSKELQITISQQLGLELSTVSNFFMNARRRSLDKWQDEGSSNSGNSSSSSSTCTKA
How it was run: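 Transiently transfected HepG2 cells expressing cis-regulated reporter transcription units were exposed to chemical for 24 h in a 24-well format. Reporter transcript abundance was determined by fluorescence capillary electrophoresis.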

[8] = biological target: Heat shock factor protein 1 (Homo sapiens) (UniProt Q00613); experiment: ATG_HSE_CIS: Attagene CIS-FACTORIAL HepG2 Assay for human Heat Shock Transcription Factor 1 (HSE) (AID 2282953); conditions: HepG2 HSE cis-reporter, Attagene RNA transcription; actives raise or lower the signal
Chain of Heat shock factor protein 1 (Homo sapiens) (Q00613 whole entry, looked up): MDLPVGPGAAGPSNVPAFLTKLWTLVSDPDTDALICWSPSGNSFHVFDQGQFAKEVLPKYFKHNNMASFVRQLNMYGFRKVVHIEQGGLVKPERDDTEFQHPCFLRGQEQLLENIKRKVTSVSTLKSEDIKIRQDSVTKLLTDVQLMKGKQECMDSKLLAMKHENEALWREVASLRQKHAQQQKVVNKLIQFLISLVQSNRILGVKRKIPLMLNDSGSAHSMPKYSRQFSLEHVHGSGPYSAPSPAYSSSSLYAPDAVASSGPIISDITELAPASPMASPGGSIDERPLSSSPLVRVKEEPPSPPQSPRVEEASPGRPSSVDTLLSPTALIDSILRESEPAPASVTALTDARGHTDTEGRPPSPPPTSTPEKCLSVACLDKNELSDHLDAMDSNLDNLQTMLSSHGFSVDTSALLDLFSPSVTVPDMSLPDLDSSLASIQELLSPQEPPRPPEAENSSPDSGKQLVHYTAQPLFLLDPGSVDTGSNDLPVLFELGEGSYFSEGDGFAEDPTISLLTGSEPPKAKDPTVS
How it was run: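 HepG2 cells transfected with cis-promoter reporter units sensing endogenous transcription factor activity; reporter mRNA quantified 24 h post-dose by RT-PCR and capillary electrophoresis of 6-FAM-labelled products. Bidirectional fitting against DMSO.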

[9] = ATG_MRE_CIS: Attagene CIS-FACTORIAL HepG2 Assay for human Metal Responsive Element (MRE) (AID 2282954); conditions: HepG2 MRE cis-reporter transcription, Attagene multiplex; actives raise or lower the signal
How it was run: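 HepG2 cells transiently transfected with cis-element-driven reporter units; mRNA measured 24 h after dosing. Reporter transcripts quantified by RT-PCR, FAM labelling, HpaI digestion and capillary electrophoresis; bidirectional fit versus DMSO.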

[10] = ATG_PBREM_CIS: Attagene CIS-FACTORIAL HepG2 Assay for human Phenobarbital-responsive Enhancer Module (PBREM) (AID 2282955); conditions: HepG2 PBREM cis-reporter, Attagene multiplexed transcription; actives raise or lower the signal
How it was run: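 HepG2, transient MRTU transfection, 24 h dosing; RNA → oligo(dT) RT → PCR → 6-FAM extension → HpaI → CE. Bidirectional fit vs DMSO.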

[11] = biological target: Paired box protein Pax-6 (Homo sapiens) (UniProt P26367); experiment: ATG_Pax6_CIS: Attagene CIS-FACTORIAL HepG2 Assay for human Paired Box 6 (PAX6) (AID 2282956); conditions: HepG2 CIS-FACTORIAL PAX6 reporter transcription, RNA readout; actives raise or lower the signal
Chain of Paired box protein Pax-6 (Homo sapiens) (P26367 whole entry, looked up): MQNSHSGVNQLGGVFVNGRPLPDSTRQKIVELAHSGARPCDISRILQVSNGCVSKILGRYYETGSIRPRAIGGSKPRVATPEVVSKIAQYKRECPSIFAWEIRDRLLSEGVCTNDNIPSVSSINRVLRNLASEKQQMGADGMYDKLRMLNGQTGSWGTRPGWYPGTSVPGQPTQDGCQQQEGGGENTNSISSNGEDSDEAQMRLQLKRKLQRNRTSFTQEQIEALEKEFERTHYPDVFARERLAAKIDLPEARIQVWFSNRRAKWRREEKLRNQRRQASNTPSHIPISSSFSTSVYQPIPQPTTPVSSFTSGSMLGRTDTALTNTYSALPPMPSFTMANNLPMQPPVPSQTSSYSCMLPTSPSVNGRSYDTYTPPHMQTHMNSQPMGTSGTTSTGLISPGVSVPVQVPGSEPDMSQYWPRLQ
How it was run: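 HepG2 cells transiently transfected with multiplexed cis-promoter reporter units (endogenous TF activity) were dosed for 24 h. Reporter mRNA was quantified by RT-PCR, 6-FAM labeling, HpaI digestion and capillary electrophoresis; bidirectional fitting versus DMSO baseline.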

[12] = ATG_PXRE_CIS: Attagene CIS-FACTORIAL HepG2 Assay for human Pregnane X Receptor Element (PXRE) (AID 2282957); conditions: HepG2 Attagene CIS-FACTORIAL PXRE reporter, mRNA; actives raise or lower the signal
How it was run: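 Cis-element reporter mRNA in human hepatoma HepG2 cells is measured 24 h post-dosing by RT-PCR, primer-extension labeling and capillary electrophoresis; gain or loss of signal is fitted relative to DMSO.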

[13] = ATG_PPRE_CIS: Attagene CIS-FACTORIAL HepG2 Assay for human Peroxisome Proliferator-activated Response Element (PPRE) (AID 2282958); conditions: HepG2 PPRE cis-element reporter, Attagene transcription factor profiling; actives raise or lower the signal
How it was run: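 Transcript-level reporter induction in transfected HepG2 cells after 24 h chemical exposure, quantified by fluorescence from RT-PCR products separated by capillary electrophoresis.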

[14] = ATG_RORE_CIS: Attagene CIS-FACTORIAL HepG2 Assay for human RAR-related Orphan Receptor Element (RORE) (AID 2282959); conditions: HepG2 Attagene cis-factorial RORE reporter, mRNA; actives raise or lower the signal
How it was run: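 Multiplexed reporter assay measuring mRNA induction from a cis promoter element in transiently transfected HepG2 cells after 24 h treatment. Detection via RT-PCR and capillary electrophoresis fluorescence; DMSO serves as baseline.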

[15] = ATG_Sox_CIS: Attagene CIS-FACTORIAL HepG2 Assay for human SRY-box transcription factor (SOX) (AID 2282960); conditions: HepG2 Attagene cis-factorial SOX reporter, mRNA; actives raise or lower the signal
How it was run: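 Cells were transfected with reporter constructs under cis-regulatory promoters, then exposed to chemicals for 24 h. Reporter transcripts were quantified by fluorescence after RT-PCR and capillary electrophoresis; activity was fitted in both directions against DMSO.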

[16] = biological target: Transcription factor Sp1 (Homo sapiens) (UniProt P08047); experiment: ATG_Sp1_CIS: Attagene CIS-FACTORIAL HepG2 Assay for human Specificity Protein 1 (Sp1) (AID 2282961); conditions: HepG2 Sp1 cis-reporter transcription, actives raise or lower the signal
Chain of Transcription factor Sp1 (Homo sapiens) (P08047 whole entry, looked up): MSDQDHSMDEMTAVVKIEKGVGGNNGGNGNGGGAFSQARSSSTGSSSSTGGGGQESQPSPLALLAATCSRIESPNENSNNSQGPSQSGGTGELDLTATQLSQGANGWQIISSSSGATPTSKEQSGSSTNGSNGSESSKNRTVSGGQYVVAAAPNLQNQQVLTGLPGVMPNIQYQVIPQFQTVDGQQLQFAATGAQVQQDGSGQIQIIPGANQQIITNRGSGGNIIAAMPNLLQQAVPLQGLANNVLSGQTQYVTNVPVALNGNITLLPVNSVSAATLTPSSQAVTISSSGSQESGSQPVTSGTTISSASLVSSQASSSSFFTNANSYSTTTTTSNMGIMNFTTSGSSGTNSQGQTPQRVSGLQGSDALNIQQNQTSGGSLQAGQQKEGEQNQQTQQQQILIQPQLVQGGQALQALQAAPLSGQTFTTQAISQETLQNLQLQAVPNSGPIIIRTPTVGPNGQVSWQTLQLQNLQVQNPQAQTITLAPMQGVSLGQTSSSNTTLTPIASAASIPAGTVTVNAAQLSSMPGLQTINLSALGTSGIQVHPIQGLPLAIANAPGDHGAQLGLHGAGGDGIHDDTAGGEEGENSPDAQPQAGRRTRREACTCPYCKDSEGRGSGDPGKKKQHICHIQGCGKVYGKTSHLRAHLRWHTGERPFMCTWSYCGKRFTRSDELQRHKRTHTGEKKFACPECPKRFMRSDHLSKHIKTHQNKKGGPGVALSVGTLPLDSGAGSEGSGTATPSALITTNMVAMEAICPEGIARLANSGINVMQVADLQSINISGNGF
How it was run: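 Measures mRNA induction of an Sp1-linked reporter in HepG2 cells 24 h post-dosing. Multiplexed reporters read by RT-PCR and capillary electrophoresis; DMSO serves as negative control and baseline.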

[17] = ATG_SREBP_CIS: Attagene CIS-FACTORIAL HepG2 Assay for human Sterol Regulatory Element Binding (SREBP) (AID 2282962); conditions: HepG2 Attagene cis-factorial SREBP reporter, mRNA; actives raise or lower the signal
How it was run: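 HepG2 cells transiently transfected with multiplexed cis-element reporter units report endogenous transcription factor activity. After 24 h of chemical exposure, reporter mRNA was quantified by RT-PCR, 6-FAM labelling, HpaI digestion and capillary electrophoresis; bidirectional fits used DMSO as baseline.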

[18] = biological target: Signal transducer and activator of transcription 3 (Homo sapiens) (UniProt P40763); experiment: ATG_STAT3_CIS: Attagene CIS-FACTORIAL HepG2 Assay for human Signal Transducer and Activator of Transcription 3 (STAT3) (AID 2282963); conditions: HepG2, Attagene cis-factorial STAT3 reporter transcription; actives raise or lower the signal
Chain of Signal transducer and activator of transcription 3 (Homo sapiens) (P40763 whole entry, looked up): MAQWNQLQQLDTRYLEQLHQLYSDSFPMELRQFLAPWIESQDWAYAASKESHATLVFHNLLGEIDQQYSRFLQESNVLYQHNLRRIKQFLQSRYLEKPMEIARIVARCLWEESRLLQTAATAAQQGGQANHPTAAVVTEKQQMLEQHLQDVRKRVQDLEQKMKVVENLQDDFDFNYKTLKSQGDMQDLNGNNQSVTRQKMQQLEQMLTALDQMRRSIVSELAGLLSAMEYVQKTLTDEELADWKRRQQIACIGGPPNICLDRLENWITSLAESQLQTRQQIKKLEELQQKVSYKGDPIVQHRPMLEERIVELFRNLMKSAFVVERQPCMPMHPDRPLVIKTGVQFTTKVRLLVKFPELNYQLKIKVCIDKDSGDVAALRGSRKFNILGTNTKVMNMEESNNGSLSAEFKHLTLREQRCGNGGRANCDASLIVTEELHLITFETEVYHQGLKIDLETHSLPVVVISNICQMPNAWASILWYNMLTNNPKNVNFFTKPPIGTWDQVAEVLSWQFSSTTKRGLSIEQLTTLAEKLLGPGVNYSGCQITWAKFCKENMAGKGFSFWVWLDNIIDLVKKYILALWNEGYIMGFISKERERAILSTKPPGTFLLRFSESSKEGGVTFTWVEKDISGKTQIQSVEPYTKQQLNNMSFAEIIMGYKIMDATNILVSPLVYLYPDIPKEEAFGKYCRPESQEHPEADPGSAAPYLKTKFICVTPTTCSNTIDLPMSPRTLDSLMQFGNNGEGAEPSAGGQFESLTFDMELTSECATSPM
How it was run: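 HepG2 cells transiently transfected with multiple cis-element-driven reporter units report endogenous transcription factor activity. After 24 h compound exposure, reporter mRNA is measured by RT-PCR, 6-FAM labelling, HpaI digestion and capillary electrophoresis. Fitted bidirectionally versus DMSO.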

[19] = ATG_TA_CIS: Attagene CIS-FACTORIAL HepG2 Assay for human TA Basal Promoter (AID 2282964); conditions: HepG2 Attagene CIS-factorial TA basal promoter reporter; actives raise or lower the signal
How it was run: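 HepG2 cells transiently transfected with multiple reporter units under cis promoter elements, reporting endogenous transcription factor activity; this endpoint tracks the TA basal promoter as background control. Reporter mRNA after 24 h dosing measured by RT-PCR/capillary electrophoresis; bidirectional fits versus DMSO.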

[20] = biological target: Bile acid receptor (Homo sapiens) (UniProt Q96RI1); experiment: ATG_IR1_CIS: Attagene CIS-FACTORIAL HepG2 Assay for human Nuclear Receptor Subfamily 1 Group H Member 4 (NR1H4), IR1 submotif (AID 2282946); conditions: IR1 reporter transcription, actives raise or lower the signal
Chain of Bile acid receptor (Homo sapiens) (Q96RI1 whole entry, looked up): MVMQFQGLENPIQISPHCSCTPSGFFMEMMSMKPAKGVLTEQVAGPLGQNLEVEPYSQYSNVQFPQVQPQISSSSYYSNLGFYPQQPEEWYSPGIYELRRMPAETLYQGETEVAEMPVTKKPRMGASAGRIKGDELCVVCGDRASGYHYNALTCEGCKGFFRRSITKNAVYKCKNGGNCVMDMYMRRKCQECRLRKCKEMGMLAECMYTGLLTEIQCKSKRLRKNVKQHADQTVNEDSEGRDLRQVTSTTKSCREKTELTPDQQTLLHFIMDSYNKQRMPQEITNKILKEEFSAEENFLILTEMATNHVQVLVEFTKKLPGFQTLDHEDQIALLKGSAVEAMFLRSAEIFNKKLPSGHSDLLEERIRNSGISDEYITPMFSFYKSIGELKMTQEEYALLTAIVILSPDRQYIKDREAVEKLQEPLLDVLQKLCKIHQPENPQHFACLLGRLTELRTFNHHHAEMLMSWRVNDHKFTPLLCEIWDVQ
How it was run: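 HepG2 cells transiently transfected with multiple cis-promoter-driven reporter units to measure endogenous transcription factor activity; 24 h exposure. Reporter mRNA read by RT-PCR, FAM labelling, HpaI digestion and capillary electrophoresis. Bidirectional fit versus DMSO.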

Measured: AC50

CC(C)(C)C1CCC(O)CC1 (centres undefined)
not listed: [20]
inactive: all other assays above

CCCO
not listed: [10] | [12] | [20]
inactive: all other assays above

O=C(O)CS
not listed: [10] | [20]
inactive: all other assays above

O=C(OCc1ccccc1)c1ccccc1O
active: [12] 77.9 µM | [17] 128 µM
not listed: [10] | [13] | [20]
inactive: all other assays above

FC(F)(F)c1ccc(Cl)c(Cl)c1
not listed: [10] | [12] | [20]
inactive: all other assays above

c1coc(CNc2ncnc3nc[nH]c23)c1
active: [12] 44 µM
not listed: [20]
inactive: all other assays above

O=S1(=O)CC=CC1
not listed: [10] | [20]
inactive: all other assays above

CCCCCCCCOC(=O)c1ccc(O)cc1
active: [12] 13.4 µM
not listed: [11] | [13] | [14] | [20]
inactive: all other assays above

C=C(C)C(=O)OCCC(C)OC(=O)C(=C)C (centres undefined)
active: [12] 56.2 µM
not listed: [19] | [20]
inactive: all other assays above

NC(N)=NC(N)=NCCc1ccccc1
not listed: [10] | [17] | [20]
inactive: all other assays above

CCCCCCCCCCCCCCCCCC(=O)OCCCCCCCCCCCCCC(C)C
not listed: [10] | [12] | [19] | [20]
inactive: all other assays above

OCCCO
not listed: [10] | [20]
inactive: all other assays above

CC(=O)C1=C(C)[C@@H]2C[C@@]3(C1)[C@H](C)CC[C@H]3C2(C)C
inactive: [20] | [11] | [13] | [14] | [15]
active: [1] 166 µM | [4] 148 µM | [5] 75.3 µM | [6] 131 µM | [7] 186 µM | [8] 24.5 µM | [9] 146 µM | [10] 161 µM | [12] 1.91 µM | [16] 50.5 µM | [17] 71.8 µM | [18] 150 µM

CCn1cc(C(=O)O)c(=O)c2ccc(C)nc21
not listed: [2] | [6] | [7] | [10]
inactive: all other assays above

CCCCOCCOC(=O)c1ccccc1C(=O)OCCOCCCC
active: [12] 5.46 µM
not listed: [2] | [9] | [17]
inactive: all other assays above

CCOC(=O)C(=O)OCC
not listed: [20]
inactive: all other assays above
